# Screening results as filed in PubChem BioAssay.
# hgDAF12 agonist: H. glycines DAF-12 receptor agonists, primary screen, cell-based, luminescence, HEK293, GAL4 fusion, UAS-luciferase. activation, % at 6.8 µM. 370,000 tested, 1.8% active. HEK293 GAL4-hgDAF12 UAS-luciferase reporter, agonist luminescence; normalized to butyrate control. Nuclear hormone receptor DAF-12 (Heterodera glycines), GAL4 fusion;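 active = activation above a cutoff set at the mean of all screened compounds plus 3 SD, cut at about 10% in these data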;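 also: 0% = DMSO wells and 100% = sodium butyrate wells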
# ssDAF12 agonist: S. stercoralis DAF-12 nuclear receptor activators, primary screen, cell-based, luminescence, HEK293, GRIP1 co-expression, lit1-tk-luc; activation, % at 6.8 µM; 370,000 tested, 1% active; AID 652126, 2013; Nuclear hormone receptor DAF-12 (Strongyloides stercoralis); HEK293 ssDAF-12/GRIP1 lit1-tk-luc reporter; % of 3 µM dafachronic acid response;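 active = activation above the mean over all tested compounds plus 3 SD, cut at about 0.9% in these data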;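 also: 0% = DMSO-only wells and 100% = 3 µM delta7-dafachronic acid wells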
# Wnt act: Wnt/beta-catenin pathway activators, primary screen, cell-based, plate reader, single point | AID 743398, 2014 | Wnt/beta-catenin reporter cell assay, activator | activation, % at 9.35 µM | 300,000 tested, 1.2% active; in the data active = activation above about 30%, passing the limit was not always enough;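 also: 0% = neutral control wells and 100% = positive control wells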
# DAX1 inh: DAX1 (NR0B1) inhibitors on StAR promoter, primary screen, cell-based, luminescence, SF-1 (NR5A1), full-length DAX-1. 370,000 tested, 1.1% active. HEK293T StAR-luciferase reporter, SF-1/DAX-1 repression relief. inhibition, % at 6.8 µM;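 active = inhibition above the mean over all tested compounds plus 3 SD, cut at about 3.6% in these data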;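 also: 0% = DAX-1 cells with DMSO and 100% = cells lacking DAX-1 with DMSO; higher inhibition means more luminescence from relief of DAX-1 repression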
# esBAF inh: Bmi1 luciferase reporter increase in mESCs, primary screen, esBAF inhibitor project, mouse ES cells, Bmi1 luciferase knock-in, single point; 24 h; 100% = twice the neutral-well signal; reporter increase, % at 12.5 µM; 350,000 tested, 2% active; AID 602393, 2012; in the data active = activation above about 40%;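 also: 0% = median of the plate's neutral control wells and 100% = double that signal; a rise in the Bmi1 reporter signal indicates esBAF inhibition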
# hcDAF-12 act: H. contortus DAF-12 nuclear receptor activators, primary screen, cell-based, luminescence, HEK293, lit1-tk-luc reporter; HEK293 hcDAF-12 lit1-tk-luc reporter; 0% DMSO, 100% Δ7-dafachronic acid; activation, % at 6.8 µM; 370,000 tested, 1.4% active; AID 652067, 2013;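 active = activation above the mean of all tested compounds plus 3 SD, cut at about 5.5% in these data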;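 also: 100% = response to 3 µM Δ7-dafachronic acid high control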
# LXR ag: LXR agonists, Gal4 luciferase reporter, confirmation, counter-screen for hcDAF-12 agonist project, cell-based, luminescence, HEK293, H. contortus campaign. 3,400 tested, under 10 active. shares compounds with hcDAF-12 act. activation, % at 6.8 µM. HEK293 Gal4-LXR tk-luc reporter, 24 h; normalized: DMSO 0%, positive control 100%;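 active = mean percent activation of the reporter above a cutoff set as the average over tested compounds plus their standard deviation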
# Target sequence (P55055 whole entry, looked up, the tested form may be a part): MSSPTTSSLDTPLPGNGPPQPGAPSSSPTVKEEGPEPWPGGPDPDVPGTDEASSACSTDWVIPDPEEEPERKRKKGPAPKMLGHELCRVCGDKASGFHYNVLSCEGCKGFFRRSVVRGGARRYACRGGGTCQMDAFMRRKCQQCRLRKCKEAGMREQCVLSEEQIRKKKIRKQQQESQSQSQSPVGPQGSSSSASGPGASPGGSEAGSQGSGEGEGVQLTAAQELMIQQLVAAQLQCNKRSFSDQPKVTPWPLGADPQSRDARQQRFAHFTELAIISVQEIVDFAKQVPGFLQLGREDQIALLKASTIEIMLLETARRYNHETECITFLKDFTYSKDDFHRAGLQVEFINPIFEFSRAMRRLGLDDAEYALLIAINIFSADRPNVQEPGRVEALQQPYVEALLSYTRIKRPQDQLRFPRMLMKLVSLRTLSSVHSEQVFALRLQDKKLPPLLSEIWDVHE
# hcDAF12 conf: H. contortus DAF-12 receptor agonists, confirmation, cell-based, luminescence, HEK293, lit1-tk-luc, triplicate; HEK293 hcDAF-12 lit1-tk-luc reporter; % of Δ7-dafachronic acid response; 3,400 tested, 61% active; shares compounds with hcDAF-12 act; AID 743032, 2013; activation, % at 6.8 µM;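 active = mean activation across triplicate tests above the threshold derived from the earlier primary screen, cut at about 5.5% in these data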;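 also: 0% = DMSO only wells and 100% = 3 µM Δ7-dafachronic acid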
# hgDAF12 ag: H. glycines DAF-12 receptor agonists, confirmation, cell-based, luminescence, HEK293, GAL4-LBD fusion; activation, % at 6.8 µM; shares compounds with hgDAF12 agonist; HEK293 GAL4-hgDAF12 luciferase reporter, agonist mode; percent of butyrate response; 3,300 tested, 80% active;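 active = mean activation over triplicate wells above the hit cutoff derived from the earlier primary screen, cut at about 11% in these data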;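 also: 0% = DMSO low control and 100% = 2 mM sodium butyrate high control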
# LXR ag 2: LXR agonists, Gal4 luciferase reporter, confirmation, counter-screen for hgDAF-12 agonist project, cell-based, luminescence, HEK293, H. glycines campaign; shares compounds with hgDAF12 agonist; 24 h; activation, % at 6.8 µM; 3,300 tested, under 10 active; AID 743051, 2013;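 active = mean activation of the triplicate above a set limit carried over from the primary screen, none filed active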
# Starred values were filed as active, the others as inactive; / = no result shown. This is a sample that favours compounds with a hit; in the whole collection about 4.2% have one here.
SMILES,hgDAF12 agonist,ssDAF12 agonist,Wnt act,DAX1 inh,esBAF inh,hcDAF-12 act,LXR ag,hcDAF12 conf,others
COc1ccc2[nH]c(C)c(CCNCc3cc(OC)c(OC)c(OC)c3)c2c1,-2,-2,0,-1,1,-1,/,/,
Cc1ccc(S(=O)(=O)CC(=O)c2cc(C)c(OC(=O)N(C)C)c(C)c2)cc1,1,-1,-1,-1,/,-2,/,/,
Cc1ccc(-c2nn(Cc3ccccc3)cc2C=O)cc1,8,0,55*,3,/,9.4*,0,4,
COc1ccc2c(c1)NP(=S)(Oc1ccccc1)N2 (stereo unspecified),13*,0,12,1,3,5,/,/,hgDAF12 ag=8;LXR ag 2=0
COc1cc(CNCCc2c[nH]c3ccccc23)cc(OC)c1,0,-1,2,0,-4,8.5*,0,1,
CCC(N)Cc1c[nH]c2ccccc12 (stereo unspecified),-1,0,0,0,-5,7.2*,0,5,
COC(=O)[C@@H]1[C@@H](CO)[C@@H]2Cn3c(cccc3=O)[C@@H]2N1CC1CC1,/,/,/,/,0,/,/,/,
O=C(c1cc(Br)ccc1Cl)N1CCC2(CC1)OCCO2,0,-1,/,0,-2,0,/,/,
COC(=O)[C@H]1[C@H](CO)[C@H]2Cn3c(ccc(C4=CCCCC4)c3=O)[C@@H]1N2Cc1ccccn1,/,/,/,/,-2,/,/,/,
COc1ccc(-c2cc(=Nc3cccc(C(=O)O)c3)c3cc(C)ccc3o2)cc1,19*,0.9*,-4,3,/,5,/,/,hgDAF12 ag=19*;LXR ag 2=1
COC(=O)[C@H]1[C@H](CO)[C@H]2Cn3c(ccc(-c4ccccc4OC)c3=O)[C@@H]1N2Cc1ccccc1,/,/,/,/,3,/,/,/,
CNC(=O)c1cccn(Cc2cc(C(F)(F)F)cc(C(F)(F)F)c2)c1=O,-6,-2,-9,-2,/,-4,/,/,
O=C1CN=C(c2ccccc2)c2cc([N+](=O)[O-])ccc2N1,-3,0,2,0,-2,0,/,/,
CC12CCC(=O)C=C1CCC1C2CCC2(C)C(O)CCC12 (stereo unspecified),0,-1,-3,1,10,-3,/,/,
COC(=O)Cn1cc(/C=C2\C(=O)NC(=O)N(c3ccccc3)C2=O)c2ccccc21,0,1,2,0,2,0,/,/,
Cc1ccc(Cn2cc(C=O)c(-c3ccc(F)cc3)n2)cc1,1,-1,3,0,33,-1,/,/,
CN1C(=O)NC(=O)C(C)(C2=CCCCC2)C1=O (stereo unspecified),22*,-1,0,3.9*,28,5,/,/,hgDAF12 ag=13*;LXR ag 2=0
Cc1ccc(-n2c(O)c(C=Nc3ccccc3N)c(=O)[nH]c2=O)cc1C,10,1,17,4.4*,38,7.8*,0,3,
Cc1cc(C(=O)CS(=O)(=O)c2ccccc2)cc(C)c1OC(=O)N(C)C,14*,0,13,4.0*,/,4,/,/,hgDAF12 ag=9;LXR ag 2=1
Cc1cc(S(N)(=O)=O)ccc1N=Cc1c(O)n(-c2ccccc2)c(=O)[nH]c1=O,-2,0,-2,0,/,1,/,/,
CC=Cc1ccc2n(c1=O)C[C@H]1[C@H](CO)[C@@H](C(=O)O)[C@@H]2N1S(=O)(=O)c1ccccc1C (mixture of isomers),/,/,/,/,-1,/,/,/,
c1ccc2c(CN3CCOCC3)c[nH]c2c1,-1,-1,0,0,1,7.0*,0,5,
CCCN1[C@@H]2Cn3c(ccc(-c4ccc(F)cc4)c3=O)[C@H]1[C@@H](C(=O)OC)[C@@H]2CO,/,/,/,/,4,/,/,/,
CCOP(=O)(OCC)C1(O)C(=O)Nc2ccccc21 (stereo unspecified),0,0,/,0,/,7.1*,0,3,
O=c1[nH]c(=O)n(CC2CCCO2)c(O)c1/C=C1\C=Nc2ccccc21 (stereo unspecified),5,-1,2,0,/,6.1*,0,4,
O=C(c1cc2cc(Br)ccc2[nH]1)N1CCC2(CC1)OCCO2,3,0,4,0,20,7.6*,0,5,
CC(=O)n1cc(C=C2C(=O)NC(=O)NC2=O)c2ccccc21,-2,1,0,1,-8,9.8*,0,5,
